Source: PubChem BioAssay (National Center for Advancing Translational Sciences (NCATS))
HTT-AS promoter – Primary qHTS for Identification of Small Molecule Activators of Huntingtin-Antisense Promoter Activity; Potency, µM (doses to about 57.5 µM), without a hit: top-dose activity change, positive = activation, actives largely listed as activators; 48,000 tested, 0.24% active; HEK293 HTT-AS promoter firefly luciferase reporter, 24 h; response scale: percent change from vehicle, -100% = no light; also: potency is read from the fitted curve at half-maximal effect; nearly all actives have a fitted effect of over 55% in size
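Firefly luciferase readout (Dual-Glo, 10 min RT) after 24 h, 37 °C compound exposure (final up to 57.5 uM) of HEK293 reporter cells cultured 24 h beforehand; PTC124 at 50 uM final as control inhibitor; activity scaled vehicle 0%, zero RLU -100%.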
GPR32 ag – qHTS for Agonists of Human Resolvin D1 Receptor DRV1. AID 1346428, 2018. CHO-K1 GPR32 beta-arrestin PathHunter luminescence, 90 min; zero percent set by DMSO-only wells. Probable G-protein coupled receptor 32 (Homo sapiens), O75388. activation, % at 76.9 µM. 48,000 tested, 2.5% active;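 active = activation of at least 60% and not above a set upper limit, about 1 call in 100 departs from these limits; inconclusive = activation of 40% to 60%, or above that upper limit; inactive = activation under 40%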; also: 0% is about no effect
Target sequence (O75388 whole entry, looked up): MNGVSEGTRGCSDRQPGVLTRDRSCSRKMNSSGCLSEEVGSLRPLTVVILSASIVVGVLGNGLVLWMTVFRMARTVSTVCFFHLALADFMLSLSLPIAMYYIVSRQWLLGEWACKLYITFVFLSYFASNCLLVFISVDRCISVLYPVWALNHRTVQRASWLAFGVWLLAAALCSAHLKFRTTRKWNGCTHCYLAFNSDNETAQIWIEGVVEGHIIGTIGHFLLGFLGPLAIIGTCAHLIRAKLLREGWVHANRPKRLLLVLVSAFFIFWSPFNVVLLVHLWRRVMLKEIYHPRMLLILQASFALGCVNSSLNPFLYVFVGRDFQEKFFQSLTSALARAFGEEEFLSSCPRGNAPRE
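GPR32 activation in stably transfected CHO-K1 cells, detected as beta-arrestin recruitment by enzyme-fragment complementation. Compound exposure: 90 min, 37 °C.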
NTMT1 inhibitor – Primary qHTS for Inhibitors of N-terminal methyltransferase 1 (NTMT1): MTaseGlo Assay; N-terminal Xaa-Pro-Lys N-methyltransferase 1 (Homo sapiens), Q9BV86; NTMT1 MTase-Glo SAH luminescence, purified enzyme; Potency, µM (titrated, usually from 114 µM), without a hit: at the highest dose activity change, negative = inhibition, hits mostly inhibitors; 59,000 tested, 2.5% active; AID 1645870, 2021;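 also: potency is read from the fitted curve at half-maximal effect; plate controls were DMSO vehicle for no effect and no enzyme for full effect; nearly all actives have a fitted effect of over 65% in size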
Target sequence (Q9BV86 whole entry, looked up): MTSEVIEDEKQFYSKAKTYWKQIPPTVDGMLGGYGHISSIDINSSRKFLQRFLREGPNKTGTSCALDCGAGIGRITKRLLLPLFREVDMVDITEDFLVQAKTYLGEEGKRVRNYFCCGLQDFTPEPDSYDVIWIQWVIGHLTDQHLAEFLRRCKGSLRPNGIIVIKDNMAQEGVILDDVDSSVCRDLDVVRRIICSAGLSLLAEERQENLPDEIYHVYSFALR
FH mod – Identification of activators of human fumarate hydratase by quantitative high-throughput screening; Fumarate hydratase, mitochondrial (Homo sapiens), P07954; FH coupled MDH/diaphorase resazurin fluorescence, 15 min; Potency, µM (top dose mostly 79.9 µM), inactives show at the top dose activity change, negative = inhibition, usual class: inhibitors; 54,000 tested, 0.22% active; AID 1347055, 2019; also: potency is read from the fitted curve at half-maximal effect; % is scaled to controls: 0 for no effect and ±100 for the full control effect; the screen sought activators but most active calls are inhibition curves; nearly all actives have a fitted effect of over 45% in size
HTT promoter inh – Primary qHTS for Identification of Small Molecule Inhibitors of Huntingtin Promoter Activity; Potency, µM (series often up to 57.5 µM), for inactives: top-dose activity change, negative = inhibition, actives largely listed as inhibitors; HEK293 HTT promoter firefly luciferase reporter, 24 h; 48,000 tested, 0.93% active; AID 1508623, 2021; also: potency is read from the fitted curve at half-maximal effect; nearly all actives have a fitted effect of over 50% in size
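HEK293 cells carrying firefly luciferase reporters were seeded at 2,500 per well in Opti-MEM and cultured for 24 h. They were then treated with compounds at up to 57.5 uM final for 24 h at 37 degrees C before Dual-Glo luminescence readout.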
* = called active by the depositor; ! = not active in a repeat; [ ] = another dose, or the depositor's remark. Sampled rows, rich in hits. Any-hit rate of the full collection: about 4.7%. Unless noted, calls follow the shape of the dose curve; as a rule, active = well fitted curve in the direction sought with a large enough effect; inconclusive = small, poorly fitted or top-dose-only effect, or another doubt; inactive = no such curve, though single readings can be large; an effect the other way counts as inactive or inconclusive.

How did COc1ccccc1NC(=O)N1CCN(c2ccc3nnc(-c4ccc(F)cc4)n3n2)CC1 do in these assays?
HTT-AS promoter: -24%; GPR32 ag: 5; NTMT1 inhibitor: 79µM*; FH mod: -14%; HTT promoter inh: -16%

Results for Oc1ccc(Cl)cc1Cc1cc(Cl)ccc1O ?
HTT-AS promoter: -94%; GPR32 ag: 69*; NTMT1 inhibitor: inconclusive; FH mod: inconclusive; HTT promoter inh: inconclusive

What do the screens show for `CCOc1ccccc1NC(=O)n1ncc2cc(Cl)ccc21`?
HTT-AS promoter: inconclusive; GPR32 ag: 8; NTMT1 inhibitor: 9%; FH mod: -11%; HTT promoter inh: 25%

Results for COc1ccc(OC)c(NC(=O)CCc2c(C)nn(-c3ccc(N4CCCC4)nn3)c2C)c1 ?
GPR32 ag: -9

What do the screens show for `Cc1cc(C)cc(NS(=O)(=O)c2ccc3[nH]cc(C(=O)NCc4ccccc4Cl)c(=O)c3c2)c1`?
HTT-AS promoter: -49%; GPR32 ag: -13; NTMT1 inhibitor: 21%; FH mod: inconclusive; HTT promoter inh: inconclusive

Results for C/C=C(/C)C(=O)O[C@H]1C[C@]2(C)O[C@@H]2[C@@H](OC(C)=O)[C@@]2(C)CC[C@@](O)(C(C)C)[C@H]12 ?
NTMT1 inhibitor: 3%[29.8 µM]; FH mod: 5%[53.3 µM]

What do the screens show for `CCn1cc2nc(SCc3cccc(C(F)(F)F)c3)n(Cc3ccc(Cl)cc3)c(=O)c2n1`?
HTT-AS promoter: 10%; GPR32 ag: -11; NTMT1 inhibitor: 4%; FH mod: inconclusive; HTT promoter inh: -8%

How did Oc1ccc(NCc2ccccc2OCc2ccccc2Cl)cc1 do in these assays?
HTT-AS promoter: -11%; GPR32 ag: -23; NTMT1 inhibitor: 45µM*; FH mod: inconclusive; HTT promoter inh: -18%

Results for Cc1ccc(C)c(CN2C(=O)C(O)(c3c[nH]c4ccccc34)c3ccccc32)c1 (centres undefined) ?
HTT-AS promoter: -31%; GPR32 ag: 84*; NTMT1 inhibitor: 17%; FH mod: inconclusive; HTT promoter inh: inconclusive

Results for CN(C)C/C=C/C(=O)Nc1ccc(C(=O)Nc2cccc(Nc3ncc(Cl)c(-c4c[nH]c5ccccc45)n3)c2)cc1 ?
NTMT1 inhibitor: 50µM*!; FH mod: 6%

What do the screens show for `Cc1ccccc1-c1noc(CSc2nc(-c3ccc(F)cc3)cc(=O)[nH]2)n1`?
HTT-AS promoter: -13%; GPR32 ag: -7; NTMT1 inhibitor: 9%; FH mod: -23%; HTT promoter inh: 7%

How did Nc1cc(C(F)(F)F)ccc1S do in these assays?
HTT-AS promoter: -7%; GPR32 ag: 31; NTMT1 inhibitor: 8.9µM*; FH mod: -19%[53.3 µM]; HTT promoter inh: -3%

Results for Cc1oc2ncn(C)c(=O)c2c1C(=O)N1CCN(c2cccc(C(F)(F)F)c2)CC1 ?
HTT-AS promoter: -15%; GPR32 ag: -6; NTMT1 inhibitor: 5%; FH mod: 5%; HTT promoter inh: 0%

How did CCOc1ccccc1NC(=O)COC(=O)CC(C)(C)CC1=NS(=O)(=O)c2ccccc2N1 do in these assays?
HTT-AS promoter: -43%; GPR32 ag: 83*; NTMT1 inhibitor: 5%; FH mod: -3%; HTT promoter inh: inconclusive

Results for CCN1CCCC1Cn1c(-c2ccccc2)nc2c(N(CCOC)CCOC)nc(C)nc21 (centres undefined) ?
NTMT1 inhibitor: 1%

How did Cc1cccc(CCNC(=O)c2c[nH]c3ccc(S(=O)(=O)Nc4ccccc4F)cc3c2=O)c1 do in these assays?
HTT-AS promoter: -46%; GPR32 ag: 11; NTMT1 inhibitor: 2%; FH mod: -2%; HTT promoter inh: 22µM*

Results for Cc1ccc(/C=C/c2onc(C)c2S(=O)(=O)N2CCC(C(=O)NCc3ccco3)CC2)cc1 ?
HTT-AS promoter: -16%; GPR32 ag: 88*; NTMT1 inhibitor: -3%; FH mod: -4%; HTT promoter inh: -10%

How did COc1ccc(Nc2oc(-c3ccc(COc4ccccc4)o3)nc2C#N)cc1 do in these assays?
HTT-AS promoter: -1%; GPR32 ag: inconclusive; NTMT1 inhibitor: 13%; FH mod: -19%; HTT promoter inh: -9%

What do the screens show for `Cc1ccc(S(=O)(=O)c2nc(S(=O)(=O)c3ccc(C)cc3)c(NCCCOC(C)C)s2)cc1`?
HTT-AS promoter: -3%; GPR32 ag: -19; NTMT1 inhibitor: 0%; FH mod: -6%; HTT promoter inh: -20%

How did CC[C@]1(O)C[C@H]2CN(CCC3=c4ccccc4=N[C]3[C@@](C(=O)OC)(c3cc4c(cc3OC)N(C)[C@H]3[C@@](O)(C(N)=O)[C@H](O)[C@]5(CC)C=CCN6CC[C@]43[C@@H]65)C2)C1 do in these assays?
HTT-AS promoter: -33%; NTMT1 inhibitor: inconclusive; FH mod: -2%[53.3 µM]; HTT promoter inh: inconclusive

What do the screens show for `Cn1cnc(S(=O)(=O)N2CCC(C(=O)N3CCN(c4cccc(C(F)(F)F)c4)CC3)CC2)c1`?
HTT-AS promoter: -6%; GPR32 ag: -6; NTMT1 inhibitor: -5%; FH mod: -21%; HTT promoter inh: -16%

What do the screens show for `COc1cccc(CNC(=O)Nc2nc(-c3ccncc3)cs2)c1`?
NTMT1 inhibitor: -9%[57.5 µM]; FH mod: -2%

What do the screens show for `COc1ccc(CNC(=O)CCc2c(C)c3cc4c(C)coc4cc3oc2=O)cc1`?
GPR32 ag: 68*

Results for Cc1ccc2c(c1)c1c(c(=O)n(Cc3ccccc3)c(=O)n1CC(=O)NCc1ccccc1Cl)n2C ?
HTT-AS promoter: -3%; GPR32 ag: 26; NTMT1 inhibitor: 16%; FH mod: -3%; HTT promoter inh: -7%

Results for CCOC(=O)CSc1nc2ccc(NC(=O)c3ccccc3F)cc2s1 ?
HTT-AS promoter: -20%; GPR32 ag: 107*; NTMT1 inhibitor: -5%; FH mod: -4%; HTT promoter inh: -7%

Results for O=S(=O)(Nc1cccc(F)c1)c1ccc2[nH]c3c(c2c1)CCCCC3 ?
HTT-AS promoter: 12%[11.5 µM]; GPR32 ag: 62*; NTMT1 inhibitor: -11%; FH mod: 35µM*; HTT promoter inh: inconclusive

How did Cc1ccc(CNC(=O)c2ccc(NC(=O)c3nsc4ccccc34)cc2)cc1 do in these assays?
HTT-AS promoter: -37%; GPR32 ag: -9; NTMT1 inhibitor: 0%; FH mod: 3%; HTT promoter inh: inconclusive

How did COc1ccc(-c2ccc3c(N)c(C(=O)Nc4cc(F)ccc4C)sc3n2)cc1 do in these assays?
HTT-AS promoter: -28%; GPR32 ag: -4; NTMT1 inhibitor: -2%; FH mod: -6%; HTT promoter inh: -21%

What do the screens show for `CCOc1c(Cl)cc(CNc2ccc3[nH]c(=O)[nH]c3c2)cc1OC`?
HTT-AS promoter: -41%; GPR32 ag: 85*; NTMT1 inhibitor: -3%; FH mod: -24%; HTT promoter inh: -19%
